# Data published in PubChem BioAssay AID652134 (The Scripps Research Institute Molecular Screening Center, 2013).
# The whole screen tested about 2,400 compounds, of which about 2,100 (88%) were called active.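 How the source made its calls: active means inhibition above the average of every tested compound plus 3 SD (cut at about 3.8% in these data); inactive means the rest.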 So high a share suggests a set chosen from earlier hits. These entries were drawn from the full list.
# Target: Nuclear receptor subfamily 0 group B member 1 (Homo sapiens) (UniProt P51843)
# Test: NR0B1 repressor blockers, StAR reporter readout – cell-based, luminescence, HEK293T, full-length DAX-1, SF-1 activated StAR promoter, confirmation (AID 652134);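 further: 0% = DAX-1 cells with DMSO and 100% = no DAX-1 control cells with DMSO; active compounds raise luminescence by relieving repression of the StAR reporter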
# Details: HEK293T StAR-promoter luciferase reporter, SF-1/DAX-1 repression; at 6.8 µM; stronger effect = higher value
# Sequence of Nuclear receptor subfamily 0 group B member 1 (Homo sapiens) (P51843 whole entry, looked up): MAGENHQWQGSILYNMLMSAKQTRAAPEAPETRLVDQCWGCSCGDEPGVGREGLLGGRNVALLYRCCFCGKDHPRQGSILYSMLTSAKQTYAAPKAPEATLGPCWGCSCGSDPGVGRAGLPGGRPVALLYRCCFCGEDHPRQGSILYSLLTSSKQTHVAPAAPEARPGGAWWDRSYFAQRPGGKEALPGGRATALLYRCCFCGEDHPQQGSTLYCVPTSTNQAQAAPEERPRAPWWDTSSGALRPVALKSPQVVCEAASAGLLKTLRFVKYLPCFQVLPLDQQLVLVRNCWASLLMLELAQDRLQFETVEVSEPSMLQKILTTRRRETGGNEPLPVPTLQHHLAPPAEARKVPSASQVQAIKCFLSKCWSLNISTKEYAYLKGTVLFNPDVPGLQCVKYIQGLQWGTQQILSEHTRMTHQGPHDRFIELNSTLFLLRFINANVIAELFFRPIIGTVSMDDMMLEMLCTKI
row,SMILES,inhibition
1,COc1ccc(/C=C/C(=O)Nc2ccc(C34CC5CC(CC(O)(C5)C3)C4)cc2)cc1OC,4.27% (active)
2,Cc1sc(NC(=O)c2ccc3ncsc3c2)c(C(N)=O)c1C,14.4% (active)
3,c1ccc2[nH]c(-c3nc4ccccc4[nH]3)nc2c1,11.3% (active)
4,CC(=O)Nc1cccc(-c2csc(Nc3cccc(C)n3)n2)c1,10.7% (active)
5,Cc1ccc(-c2nc3ccccc3[nH]2)cc1N,11.7% (active)
6,CN1OC[C@@H]2CN[C@H](c3ccc(-c4ccccc4)cc3)C[C@@H]21,8.84% (active)
7,COc1ccc(OCc2cc(C(=O)N3CCCC3)no2)c2ccccc12,6.33% (active)
8,Cc1ccc(C(=O)NNC(=O)c2ccc3c(c2)OCCO3)cc1,3.83% (active)
9,COC(=O)c1sc(NC(=O)c2ccc(OC)cc2OC)nc1C,13.9% (active)
10,O=C(NCCOc1ccccc1)c1ccccc1F,13.3% (active)
11,CSCCC(NC(=O)c1ccco1)C(=O)Nc1cc(C)ccn1 (configuration not stated),12.7% (active)
12,C(=N\Nc1ccc2ccccc2n1)/c1ccc2c(c1)OCO2,13.2% (active)
13,CCSc1nnc(NC(=O)c2ccc(C)cc2)s1,10% (active)
14,O=C(Nc1ncccc1O)c1ccc(C(=O)c2ccccc2)cc1,51.3% (active)
15,CN1CCN(C(=O)c2ccc(-c3ccc(Br)cc3)o2)CC1,6.02% (active)
16,CCOc1cccc(/C=C/c2ccc3ccccc3n2)c1OC(C)=O,10.4% (active)
17,Cc1nc(NC(=O)c2ccc3c(c2)OCCO3)ccc1Br,12.1% (active)
18,CC(C)(C)c1csc(NC2=NS(=O)(=O)c3ccccc32)n1,11.5% (active)
19,O=C(c1cc(-c2cccs2)on1)N1CCCCC1,12.9% (active)

row,SMILES,inhibition
1,O=C(NC(=S)Nc1ccc(Cl)cc1Cl)C1CC1,5.19% (active)
2,COc1ccccc1-c1cc(C(=O)N2CCCCC2)no1,13.3% (active)
3,CC(C)c1ccc(C=NNc2ccc([N+](=O)[O-])cn2)cc1,14.9% (active)
4,Brc1ccc2nc(N3CCCC3)sc2c1,7.35% (active)
5,CCOc1ccc(S(=O)(=O)Nc2cccc(C(=O)NCC3(N4CCCCC4)CCCCC3)c2)cc1,8.51% (active)
6,CCC(=O)Nc1ccc(-c2ccc(N3CCCCC3)nn2)cc1,3.57% (inactive)
7,COc1ccc2nc(SCc3ccccc3)nc(C)c2c1,20.3% (active)
8,COc1cc(C2c3cc4c(cc3C(O)C3COC(=O)C23)OCO4)cc(OC)c1OC (configuration not stated),19.5% (active)
9,CC(C)c1ccc(Nc2ncccc2C#N)cc1,5.79% (active)
10,O=[N+]([O-])c1ccc2oc(-c3cccc(O)c3)nc2c1,10.7% (active)
11,O=C(Nc1ccc(Cl)c(Cl)c1)c1ccccc1NC(=O)C1CC=CCC1C(=O)O (configuration not stated),7.46% (active)
12,COc1ccc(C(=O)NCC[N+](C)(C)C)cc1,1.64% (inactive)
13,CCN(c1ccccc1)S(=O)(=O)c1ccc(OCC(=O)N2CCCC2)cc1,0.88% (inactive)
14,O=c1oc(/C=C/c2ccccc2)nc2ccccc12,11.2% (active)
15,CC1CCN(CCCNC(=O)CN2C(=O)CSc3ccc(S(=O)(=O)N4CCCCC4)cc32)CC1,2.3% (inactive)
16,CCCc1cc(C(=O)Nc2ccc(C(=O)OC)cc2)cs1,3.03% (inactive)
17,O=C(NCC1CCCO1)c1cc2c(s1)CCCC2 (configuration not stated),5.13% (active)
18,O=C(CCc1ccccc1)Nc1ncc([N+](=O)[O-])s1,3.12% (inactive)
19,CNCC(O)c1ccc(O)c(O)c1 (configuration not stated),3.72% (active)

row,SMILES,inhibition
1,CC(C)Cc1cc(C(=O)NCCc2ccccc2)no1,8.87% (active)
2,O=C1C(C=NCC2CCCO2)=C(O)c2ccccc21 (configuration not stated),7.49% (active)
3,COc1ccc(-c2cn3ccc(C)cc3n2)cc1,9.6% (active)
4,COc1ccc2nc(-c3ccccn3)ccc2c1,12.2% (active)
5,Cc1cc(C)c(C)c(S(=O)(=O)N2CCN(C(=O)c3ccc4c(=O)n5c(nc4c3)CCC5)CC2)c1C,0.85% (inactive)
6,NC(=O)CSc1nnc(NC(=O)c2ccc3ccccc3c2)s1,10% (active)
7,C=CCn1c(SCC(=O)Nc2ccc(NC(C)=O)cc2)nc2sc(C)c(C)c2c1=O,-0.94% (inactive)
8,CCN(CC(=O)Nc1c(F)cccc1F)C(=O)c1cnc(C)cn1,0.35% (inactive)
9,Cc1ccnc(NC(=O)CCNS(=O)(=O)c2ccc(C)c(C)c2)c1,14% (active)
10,COc1cc(/C=N/O)ccc1OCc1ccc([N+](=O)[O-])cc1,11.6% (active)
11,NS(=O)(=O)c1ccc2nc(NC(=O)C3=COCCO3)sc2c1,9.88% (active)
12,CCOc1ccc(-c2nnc(-c3ccco3)o2)cc1,9.81% (active)
13,Fc1ccc2cnc(-c3ccccc3)cc2c1,6.65% (active)
14,O=C(Nc1ccc2ccccc2c1[N+](=O)[O-])c1ccccc1,8.86% (active)
15,CC[C@]1(O)CC2CN(CCc3c([nH]c4ccccc34)[C@@](C(=O)OC)(c3cc4c(cc3OC)N(C=O)[C@H]3[C@@](O)(C(=O)OC)[C@H](OC(C)=O)[C@]5(CC)C=CCN6CC[C@]43[C@@H]65)C2)C1 (some centres not stated),17.7% (active)
16,CCCNC(=O)C1CC(=O)N(c2ccc(OCc3ccccc3)cc2)C1 (configuration not stated),14.4% (active)
17,O=C(N/N=C\C1CC=CCC1)c1ccc(Br)o1 (configuration not stated),0.48% (inactive)
18,Cc1cc(C(=O)NCCc2ccc(Cl)cc2)c(C)o1,3.8% (active)
19,O=C(Nc1ncccc1O)c1ccc(S(=O)(=O)N2CCCC2)cc1,10.3% (active)
